# Paper PMC5892938, “SARNAclust: Semi-automatic detection of RNA protein binding motifs from immunoprecipitation data”
# Whole data set: some 11,000 sequences, median “log2 fold change” near 0.00022, cut for the highest 2% near 0.34. This is one part of the list.
# Target: GST-SBP-SLBP (stem-loop binding protein) (Homo sapiens, UniProt Q14493 1-270)
# Experiment: targeted RNA Bind-n-Seq; RBNS binding buffer: 25 mM Tris pH 7.5, 150 mM KCl, 3 mM MgCl2, 0.1% Tween, 0.5 mg/mL BSA, 1 mM DTT; 27 nM protein, 750 pM RNA pool; temperature not stated; high values mean tight binding
# Settings: protein: recombinant; tags: N-terminal GST and SBP (pGEX6P1-SBP); structured_RNA
# In short: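 The protein, carrying a GST-SBP tag, was produced in Rosetta(DE3) pLysS E. coli, purified on glutathione, and mixed at 27 nM with 750 pM of a designed RNA oligo pool made by T7 transcription in RBNS binding buffer. RNA that bound was reverse transcribed using a barcoded primer of 10 nucleotides, amplified by PCR and sequenced on a MiSeq with 200-cycle paired-end reads. FLASH joined the reads, HISAT2 aligned them, and they were collapsed by barcode before the binding signal was taken as the DEseq binary-logarithm fold change of read counts for each sequence.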
row,Sequence,binding signal [log2 fold change]
1,GGUCACGUCUCAAUCAACUCCCAAAGGUUUUUUUUAGAGCCACCCAUCAACAGCUCGCAGUCAAG,0.324 ± 0.158
2,GGUCACGUCUCAAUCAACUCCCAAAGGUUUUUUUAAGAGCCACCCAUCAACAGCUCGCAGUCAAG,0.54 ± 0.157
3,GGUCACGUCUCAAUCAACUCCCAAAGGUUUUUUUUAGAACCACCCAUCAACAGCUCGCAGUCAAG,0.338 ± 0.169
4,GGUCACGUCUCAAUCAACUCCCAAAGGCUUUUCUUAGAGCCACCCAUCAACAGCUCGCAGUCAAG,0.496 ± 0.164
5,GGUCACGUCUCAAUCAACUCCCAAAGGUUUUUCUCAGAACCACCCAUCAACAGCUCGCAGUCAAG,0.402 ± 0.178
6,GGUCACGUCUCAAUCAACUCAUCGUCAGGAGUUUACUCCUGCUAACUCAACAGCUCGCAGUCAAG,0.304 ± 0.246
7,GGUCACGUCUCAAUCAACUCAUUCCCAGGAGUUUACUCCUGCUAACUCAACAGCUCGCAGUCAAG,0.364 ± 0.234
8,GGUCACGUCUCAAUCAACUCAAUCCCAGGAGUUUUCUCCUGUAAAGUCAACAGCUCGCAGUCAAG,0.317 ± 0.231
9,GGUCACGUCUCAAUCAACUCUAUCCCAGGAGUUUACUCCUGUUUUCUCAACAGCUCGCAGUCAAG,0.399 ± 0.223
10,GGUCACGUCUCAAUCAACUCAUCCCCAGGAGUUUACUCCUGUUUAGUCAACAGCUCGCAGUCAAG,0.458 ± 0.228
11,GGUCACGUCUCAAUCAACUCAUCCUCAGGAGUUUCCUCCUGUUAAGUCAACAGCUCGCAGUCAAG,0.328 ± 0.204
12,GGUCACGUCUCAAUCAACUCAAUCCCAGGAGUUUCCUCCUGCUAACUCAACAGCUCGCAGUCAAG,0.303 ± 0.231
13,GGUCACGUCUCAAUCAACUCUAGUCCAGGAGUUUUCUCCUGUUAAUUCAACAGCUCGCAGUCAAG,0.331 ± 0.217
14,GGUCACGUCUCAAUCAACUCUUUCCCAGGAGUUUUCUCCUGUUAUGUCAACAGCUCGCAGUCAAG,0.376 ± 0.182
15,GGUCACGUCUCAAUCAACUCUAUCCCAGGAGUUUCCUCCUGCAUACUCAACAGCUCGCAGUCAAG,0.312 ± 0.201
16,GGUCACGUCUCAAUCAACUCAGUCUCAGGAGUUUACUCCUGCUUAUUCAACAGCUCGCAGUCAAG,0.314 ± 0.242
17,GGUCACGUCUCAAUCAACUCAUCCUCAGGAGUUUACUCCUGCUUACUCAACAGCUCGCAGUCAAG,0.315 ± 0.216
18,GGUCACGUCUCAAUCAACUCAUCUUCAGGAGUUUACUCCUGCUUAGUCAACAGCUCGCAGUCAAG,0.342 ± 0.198
19,GGUCACGUCUCAAUCAACUCUUCCUCCAGGGAAAACCCUGGUAAACUCAACAGCUCGCAGUCAAG,0.339 ± 0.267
20,GGUCACGUCUCAAUCAACUCUUCCUCCAGGGAAACCCCUGGUUAACUCAACAGCUCGCAGUCAAG,0.443 ± 0.293
21,GGUCACGUCUCAAUCAACUCAAUCUCCAGGGAAACCCCUGGUAAACUCAACAGCUCGCAGUCAAG,0.353 ± 0.274
22,GGUCACGUCUCAAUCAACUCUUCGUCCAGGGAAACCCCUGGUUUUCUCAACAGCUCGCAGUCAAG,0.36 ± 0.292
23,GGUCACGUCUCAAUCAACUCUUCGUCCAGGGAAAACCCUGGUUUUCUCAACAGCUCGCAGUCAAG,0.335 ± 0.277
24,GGUCACGUCUCAAUCAACUCUUCGCCCAGGGAAACCCCUGGUAAUCUCAACAGCUCGCAGUCAAG,0.384 ± 0.343
25,GGUCACGUCUCAAUCAACUCUACUUCCAGGGAAAACCCUGGCAAACUCAACAGCUCGCAGUCAAG,0.31 ± 0.258

row,Sequence,binding signal [log2 fold change]
1,GGUCACGUCUCAAUCAACUCUUCUUCCAGGGAAACCCCUGGUAAUCUCAACAGCUCGCAGUCAAG,0.352 ± 0.266
2,GGUCACGUCUCAAUCAACUCAGUCCCCAGGGAAACCCCUGGUAUUUUCAACAGCUCGCAGUCAAG,0.335 ± 0.368
3,GGUCACGUCUCAAUCAACUCAGUCCCCAGGGAAAACCCUGGUUUUUUCAACAGCUCGCAGUCAAG,0.518 ± 0.357
4,GGUCACGUCUCAAUCAACUCUUCUUCCAGGGAAAACCCUGGCAAACUCAACAGCUCGCAGUCAAG,0.378 ± 0.272
5,GGUCACGUCUCAAUCAACUCAGUUUCCAGGGAAAUCCCUGGUUUAUUCAACAGCUCGCAGUCAAG,0.33 ± 0.289
6,GGUCACGUCUCAAUCAACUCAGUCUCCAGGGAAACCCCUGGUUUAUUCAACAGCUCGCAGUCAAG,0.458 ± 0.335
7,GGUCACGUCUCAAUCAACUCUAAGGAGGGGGGGAAAACCCCUUUACCCUCACACUCAACAGCUCGCAGUCAAG,0.396 ± 0.454
8,GGUCACGUCUCAAUCAACUCUAAGGAGGGGGGGAAAACCCCUUUACCCUCAUCAUCAACAGCUCGCAGUCAAG,0.486 ± 0.425
9,GGUCACGUCUCAAUCAACUCUCAGGAGGGGGGGAAAACCCCUUUACCCUCAUCGUCAACAGCUCGCAGUCAAG,0.309 ± 0.421
10,GGUCACGUCUCAAUCAACUCUCCAGAGGGGGGGAAAACCCCUUUACCCUCAACAUCAACAGCUCGCAGUCAAG,0.304 ± 0.431
11,GGUCACGUCUCAAUCAACUCAACUGAGGGGGGGAAAACCCCUUUACCCUCCACAUCAACAGCUCGCAGUCAAG,0.388 ± 0.423
12,GGUCACGUCUCAAUCAACUCAACUGAGGGGGGGAAAACCCCUUUACCCUCCAAAUCAACAGCUCGCAGUCAAG,0.448 ± 0.446
13,GGUCACGUCUCAAUCAACUCAAUAGAGGGGGGGAAAACCCCUUUACCCUCCCAAUCAACAGCUCGCAGUCAAG,0.325 ± 0.459
14,GGUCACGUCUCAAUCAACUCCCAAGAGGGGGGGAAAACCCCUUUACCCUCGUAAUCAACAGCUCGCAGUCAAG,0.444 ± 0.442
15,GGUCACGUCUCAAUCAACUCCCAAGAGGGGGGGAAAACCCCUUUACCCUCACUCUCAACAGCUCGCAGUCAAG,0.558 ± 0.444
16,GGUCACGUCUCAAUCAACUCUUACGAGGGGGGGAAAACCCCUUUGCCCUCAACAUCAACAGCUCGCAGUCAAG,0.326 ± 0.377
17,GGUCACGUCUCAAUCAACUCUUACGAGGGGGGGAAAACCCCUUUACCCUCAAAUUCAACAGCUCGCAGUCAAG,0.37 ± 0.399
18,GGUCACGUCUCAAUCAACUCUUACGAGGGGGGGAAAACCCCUUUGCCCUCAAAUUCAACAGCUCGCAGUCAAG,0.347 ± 0.395
19,GGUCACGUCUCAAUCAACUCUCACGAGGGGGGGAAAACCCCUUUACCCUCAAAUUCAACAGCUCGCAGUCAAG,0.315 ± 0.408
20,GGUCACGUCUCAAUCAACUCUUCAGAGGGGGGGAAAACCCCUUUACCCUCCUAAUCAACAGCUCGCAGUCAAG,0.368 ± 0.433
21,GGUCACGUCUCAAUCAACUCUUCAGAGGGGGGGAAAACCCCUUUACCCUCCGUUUCAACAGCUCGCAGUCAAG,0.44 ± 0.434
22,GGUCACGUCUCAAUCAACUCGUUUUCAGGAGUUUACUCCUGCUUAUUCAACAGCUCGCAGUCAAG,0.329 ± 0.222
23,GGUCACGUCUCAAUCAACUCAAAAGAGGGGGGGAAAACCCCUUUGCCCUCGAUAUCAACAGCUCGCAGUCAAG,0.336 ± 0.363
24,GGUCACGUCUCAAUCAACUCACAAGAGGGGGGGAAAACCCCUUUGCCCUCCGUAUCAACAGCUCGCAGUCAAG,0.416 ± 0.404
25,GGUCACGUCUCAAUCAACUCACAAGAGGGGGGGAAAACCCCUUUGCCCUCGAUAUCAACAGCUCGCAGUCAAG,0.468 ± 0.396

row,Sequence,binding signal [log2 fold change]
1,GGUCACGUCUCAAUCAACUCCCACGAGGGGGGGAAAACCCCUUUACCCUCACACUCAACAGCUCGCAGUCAAG,0.366 ± 0.434
2,GGUCACGUCUCAAUCAACUCCCACGAGGGGGGGAAAACCCCUUUACCCUCAACCUCAACAGCUCGCAGUCAAG,0.335 ± 0.423
3,GGUCACGUCUCAAUCAACUCCCACGAGGGGGGGAAAACCCCUUUACCCUCUCAAUCAACAGCUCGCAGUCAAG,0.362 ± 0.418
4,GGUCACGUCUCAAUCAACUCAAACGAGGGGGGGAAAACCCCUUUGCCCUCAUCUUCAACAGCUCGCAGUCAAG,0.58 ± 0.399
5,GGUCACGUCUCAAUCAACUCAAUCGAGGGGGGGAAAACCCCUUUGCCCUCAUCUUCAACAGCUCGCAGUCAAG,0.419 ± 0.432
6,GGUCACGUCUCAAUCAACUCCUCAGAGGGGGGGAAAACCCCUUUACCCUCAAUAUCAACAGCUCGCAGUCAAG,0.394 ± 0.424
7,GGUCACGUCUCAAUCAACUCAAUAGAGGGGGGGAAAACCCCUUUACCCUCAAACUCAACAGCUCGCAGUCAAG,0.319 ± 0.424
8,GGUCACGUCUCAAUCAACUCAACAGAGGGGGGGAAAACCCCUUUACCCUCAAUAUCAACAGCUCGCAGUCAAG,0.362 ± 0.427
9,GGUCACGUCUCAAUCAACUCCUCAGAGGGGGGGAAAACCCCUUUACCCUCGUCCUCAACAGCUCGCAGUCAAG,0.382 ± 0.44
10,GGUCACGUCUCAAUCAACUCCCUCGAGGGGGGGAAAACCCCUUUACCCUCAUUAUCAACAGCUCGCAGUCAAG,0.395 ± 0.38
11,GGUCACGUCUCAAUCAACUCCCUCGAGGGGGGGAAAACCCCUUUACCCUCAUCGUCAACAGCUCGCAGUCAAG,0.532 ± 0.391
12,GGUCACGUCUCAAUCAACUCUAUCCCCAGGGAAAUCCCUGGUAUAUUCAACAGCUCGCAGUCAAG,0.333 ± 0.304
13,GGUCACGUCUCAAUCAACUCUAUUCCCAGGGAAAGCCCUGGCUAUCUCAACAGCUCGCAGUCAAG,0.342 ± 0.296
14,GGUCACGUCUCAAUCAACUCUAUCCCCAGGGAAAGCCCUGGUAUAUUCAACAGCUCGCAGUCAAG,0.366 ± 0.305
15,GGUCACGUCUCAAUCAACUCAAUCCCCAGGGAAAGCCCUGGUAUUCUCAACAGCUCGCAGUCAAG,0.378 ± 0.274
16,GGUCACGUCUCAAUCAACUCUAUUCCCAGGGAAAGCCCUGGUAUUCUCAACAGCUCGCAGUCAAG,0.307 ± 0.273
17,GGUCACGUCUCAAUCAACUCUAUUCCCAGGGAAAGCCCUGGUAUUUUCAACAGCUCGCAGUCAAG,0.387 ± 0.281
18,GGUCACGUCUCAAUCAACUCUUUUUCCAGGGAAACCCCUGGCAUACUCAACAGCUCGCAGUCAAG,0.44 ± 0.276
19,GGUCACGUCUCAAUCAACUCUUCUUCCAGGGAAAUCCCUGGCAUACUCAACAGCUCGCAGUCAAG,0.399 ± 0.235
20,GGUCACGUCUCAAUCAACUCAAGUCCCAGGGAAAACCCUGGCAAUUUCAACAGCUCGCAGUCAAG,0.381 ± 0.341
21,GGUCACGUCUCAAUCAACUCAUCUCCCAGGGAAAACCCUGGUAUAUUCAACAGCUCGCAGUCAAG,0.374 ± 0.346
22,GGUCACGUCUCAAUCAACUCUUUUCCCAGGGAAAUCCCUGGCAUACUCAACAGCUCGCAGUCAAG,0.334 ± 0.22
23,GGUCACGUCUCAAUCAACUCAAUCCCCAGGGAAAACCCUGGCUAUUUCAACAGCUCGCAGUCAAG,0.338 ± 0.272
